Legend:
Test in all cases: thermal shift delta Tm vs DMSO control; higher = stronger stabilization (binding)
Settings in all cases: 12.5 µM; protein concentration 2 µM
[1] = test system: LOC_OS01G57100-cb003
How it was run: (§1)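 Rice kinase domain constructs, made in E. coli and purified, were placed in 96-well plates at 2 μM in 19.5 μl of 100 mM potassium phosphate pH 7.5, 150 mM NaCl, 10% glycerol and 5 × SYPRO Orange, with compound in DMSO. A temperature ramp from 25°C to 95°C at 0.05°C/s was used for differential scanning fluorimetry. The melting temperature shift is a triplicate mean compared with DMSO-only protein, derived from Boltzmann fits.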

[2] = test system: LOC_OS01G60330-cb001
How it was run: as §1

[3] = test system: LOC_OS01G60700-cb002
How it was run: as §1

[4] = test system: LOC_OS01G63280-cb003
How it was run: as §1

[5] = test system: LOC_OS01G67340-cb003
How it was run: as §1

[6] = test system: LOC_OS01G70970-cb002
How it was run: as §1

[7] = test system: LOC_OS02G07810-cb001
How it was run: as §1

[8] = test system: LOC_OS02G08530-cb003
How it was run: as §1

[9] = test system: LOC_OS02G14120-cb001
How it was run: as §1

[10] = test system: LOC_OS02G17970-cb001
How it was run: as §1

[11] = test system: LOC_OS02G45750-cb003
How it was run: as §1

[12] = test system: LOC_OS02G54510-cb004
How it was run: as §1

[13] = test system: LOC_OS03G04050-cb001
How it was run: as §1

[14] = test system: LOC_OS03G12390-cb001
How it was run: as §1

[15] = test system: LOC_OS03G27990-cb004
How it was run: as §1

[16] = test system: LOC_OS03G50450-cb001
How it was run: as §1

[17] = test system: LOC_OS03G50810-cb003
How it was run: as §1

[18] = test system: LOC_OS04G35114-cb001
How it was run: as §1

[19] = test system: T1, LOC_OS04G38480-cb003
T1 sequence (whole entry): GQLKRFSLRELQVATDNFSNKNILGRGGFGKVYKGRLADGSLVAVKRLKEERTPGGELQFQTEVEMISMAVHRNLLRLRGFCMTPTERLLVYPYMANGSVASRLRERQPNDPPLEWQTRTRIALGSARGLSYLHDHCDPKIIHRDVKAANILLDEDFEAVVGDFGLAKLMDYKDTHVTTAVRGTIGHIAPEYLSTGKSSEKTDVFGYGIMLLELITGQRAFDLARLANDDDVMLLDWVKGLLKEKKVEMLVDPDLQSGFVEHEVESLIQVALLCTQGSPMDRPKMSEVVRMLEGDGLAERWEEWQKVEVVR
How it was run: as §1

[20] = test system: T2, LOC_OS04G41100-cb001
T2 sequence (whole entry): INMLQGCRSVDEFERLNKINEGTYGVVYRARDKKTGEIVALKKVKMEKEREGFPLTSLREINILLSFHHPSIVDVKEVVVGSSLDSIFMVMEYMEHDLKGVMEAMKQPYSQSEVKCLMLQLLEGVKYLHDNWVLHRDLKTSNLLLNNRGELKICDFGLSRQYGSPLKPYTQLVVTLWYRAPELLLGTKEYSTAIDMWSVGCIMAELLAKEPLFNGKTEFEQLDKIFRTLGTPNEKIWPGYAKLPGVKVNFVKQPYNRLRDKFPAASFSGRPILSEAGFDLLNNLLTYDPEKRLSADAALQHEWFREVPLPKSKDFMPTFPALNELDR
How it was run: as §1
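Also: purified Escherichia coli-expressed rice kinase domain construct.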

SMILES	thermal shift delta Tm [1] [°C]	thermal shift delta Tm [2] [°C]	thermal shift delta Tm [3] [°C]	thermal shift delta Tm [4] [°C]	thermal shift delta Tm [5] [°C]	thermal shift delta Tm [6] [°C]	thermal shift delta Tm [7] [°C]	thermal shift delta Tm [8] [°C]	thermal shift delta Tm [9] [°C]	thermal shift delta Tm [10] [°C]	thermal shift delta Tm [11] [°C]	thermal shift delta Tm [12] [°C]	thermal shift delta Tm [13] [°C]	thermal shift delta Tm [14] [°C]	thermal shift delta Tm [15] [°C]	thermal shift delta Tm [16] [°C]	thermal shift delta Tm [17] [°C]	thermal shift delta Tm [18] [°C]	thermal shift delta Tm [19] [°C]	thermal shift delta Tm [20] [°C]
CNC(=O)c1ccccc1Sc1ccc2c(/C=C/c3ccccn3)n[nH]c2c1 [Axitinib]	0.01	1.21	1.17	0.65	-0.05	0.68	0.49	0.53	3.54	-0.24	4.92	0.12	0.3	0.31	0.01	0.21	0.35	2.98	0.63	0.65
CCn1c(-c2nonc2N)nc2cnc(Oc3cccc(NC(=O)c4ccc(OCCN5CCOCC5)cc4)c3)cc21	0.1	1.01	1.61	0.37	1.07	0.14	0.95	1.19	-0.13	1.79	-0.36	0.27	0.38	0.99	0.4	-0.03	0.42	0.1	2.03	0.94
FC(F)c1nc2ccccc2n1-c1nc(N2CCOCC2)nc(N2CCOCC2)n1	0.81	1.34	1.13	0.27	-0.18	0.47	0.59	0.83	0.41	0.88	0.78	0.23	0.44	0.51	0.31	0.75	0.35	0.03	1.98	0.9
Cc1[nH]c(/C=C2\C(=O)Nc3ccc(S(=O)(=O)N(C)c4cccc(Cl)c4)cc32)c(C)c1C(=O)N1CCN(C)CC1	1.03	5.91	0.86	-0.04	-0.53	0.47	-0.12	3.7	8.19	-0.27	0	0.59	0.42	2.96	0.14	-0.1	0	7.25	5.89	0.68
Nc1ccc(-c2ccc3ncc4ccc(=O)n(-c5cccc(C(F)(F)F)c5)c4c3c2)cn1 [Torin 2]	0.64	1.09	1.01	0.11	0.33	0.87	0.19	1.53	1.62	1.12	2.36	-0.06	0.2	0.23	0.43	0.37	0.92	2.97	0.88	0.27
O=C(O)[C@]1(Cc2cccc(Nc3nccs3)n2)CC[C@@H](Oc2cccc(Cl)c2F)CC1	5.7	1.72	-1.18	0.43	3.34	9.45	0.53	5.62	13.5	0.24	1.57	4.63	0.19	7.89	0.23	1.68	2.52	9.74	4.53	0.24
COCCNCc1ccc(-c2cc3nccc(Oc4ccc(NC(=O)C5(C(=O)Nc6ccc(F)cc6)CC5)cc4F)c3s2)nc1 [Sitravatinib (MGCD516)]	0.24	1.12	-0.27	1.87	7.72	5.29	0.47	2.12	7.48	1.18	6.42	1.08	0.75	0.75	1.06	0.57	3.13	6.52	3.71	3.13
CCCNC(=O)c1cn2ncnc(Nc3cc(C(=O)NC4CC4)ccc3C)c2c1C	0.66	0.41	0.99	0.33	0.18	0.12	0.08	0.8	0.54	-0.21	0.71	0.18	0.45	-0.14	0.24	0.49	0.26	0.65	0.42	0.24
CCCS(=O)(=O)Nc1ccc(F)c(C(=O)c2c[nH]c3ncc(-c4ccc(Cl)cc4)cc23)c1F [Vemurafenib (PLX4032, RG7204)]	3.36	10.2	0.62	14.8	3.46	3.78	2.03	1.07	4.6	1.48	9.27	1.86	0.64	4.44	0.69	1.54	2.6	4.48	4.49	0.68
Nc1cc(C(F)(F)F)c(-c2cc(N3CCOCC3)nc(N3CCOCC3)n2)cn1 [Buparlisib (BKM120, NVP-BKM120)]	2.16	0.57	1.2	0.16	0.47	0.27	1.48	0.84	0.46	0.37	0.32	-0.07	0.3	-0.03	0.23	0.11	0.38	0.31	0.85	0.22
CC[C@H](CO)Nc1nc(NCc2ccccc2)c2ncn(C(C)C)c2n1 [Roscovitine (Seliciclib,CYC202)]	0.43	0.99	0.89	0.16	-0.54	0.28	0.93	0.8	0.04	0.31	0.1	0.11	0.22	0.14	-0.05	0.28	0.02	0.57	0.99	0.53
CN1CCN(c2ccc(-c3ccncc3-c3cc(F)c(O)c(F)c3)cc2)CC1	0.87	1.02	0.66	0.31	0.24	0.16	0.06	0.29	1.22	0.89	0.61	0.42	0.42	-0.07	0.3	0.59	0.5	1.01	1.07	0.43
